Data taken from PubChem BioAssay (NCI).
The panel holds about 79,000 compounds, 15% with a hit somewhere; the sample as a whole holds those more often. A number with no mark means an inactive call. Calls of active or inactive are those of the source. No stated cut-off is given here; in the data, active means growth inhibition above about 70%; inactive means the rest.

Tests used:
[1] = NCI Yeast Anticancer Drug Screen. Data for the rad50 strain (AID 155);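 further: 0% = growth of vehicle-only cultures of the same strain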; settings: S. cerevisiae rad50 strain growth inhibition, stronger effect = higher value
How it was run: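 A DNA repair-deficient yeast mutant serves as the test organism; compound-induced growth inhibition is calculated against vehicle-treated cells.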

[2] = NCI Yeast Anticancer Drug Screen. Data for the mec2-1 strain (AID 157); settings: S. cerevisiae mec2-1 strain, stronger effect = higher value
How it was run: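 mec2-1 yeast strain, carrying an alteration in DNA damage repair or cell cycle control, was exposed to compounds; growth inhibition was measured relative to vehicle-treated controls.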

[3] = NCI Yeast Anticancer Drug Screen. Data for the sgs1 mgt1 strain (AID 161);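 further: 0% = growth of cultures given vehicle only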; settings: S. cerevisiae sgs1 mgt1 strain, stronger effect = higher value
How it was run: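 This yeast growth screen uses a strain with defined DNA-repair lesions; compound-treated growth is compared with vehicle-treated growth.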

[4] = NCI Yeast Anticancer Drug Screen. Data for the cln2 rad14 strain (AID 165);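 further: 0% = growth equal to vehicle treated cultures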; settings: S. cerevisiae cln2 rad14 strain, stronger effect = higher value
How it was run: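 Yeast carrying cln2 and rad14 alterations (cell cycle control and DNA damage repair) were exposed to compounds. Growth inhibition was measured against vehicle-treated controls.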

[5] = NCI Yeast Anticancer Drug Screen. Data for the bub3 strain (AID 167); settings: S. cerevisiae bub3 mutant strain, stronger effect = higher value
How it was run: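 Inhibition values come from growth of compound-treated mutant yeast normalised to vehicle-treated controls.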

[6] = NCI Yeast Anticancer Drug Screen. Data for the wt1 strain (AID 149);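 further: 0% = growth of vehicle-treated wt1 cultures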; settings: S. cerevisiae wt1 strain (SPY 50644) growth inhibition, stronger effect = higher value
How it was run: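 Vehicle-normalised growth inhibition; strain wt1; compound exposure.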

[7] = NCI Yeast Anticancer Drug Screen. Data for the rad50EPP+ strain (AID 151);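 further: 0% = growth of vehicle-treated control cultures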; settings: S. cerevisiae rad50 mutant strain, stronger effect = higher value
How it was run: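 Yeast strain carrying rad50 alteration (rad50EPP+) exposed to compounds; growth inhibition measured relative to vehicle-treated controls.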

[8] = NCI Yeast Anticancer Drug Screen. Data for the rad14 strain (AID 159);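 further: 0% = growth of vehicle-treated control cultures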; settings: S. cerevisiae rad14 strain growth inhibition, stronger effect = higher value
How it was run: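 Vehicle-treated cultures served as the baseline for growth inhibition of a DNA repair-mutant yeast strain exposed to each compound.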

[9] = NCI Yeast Anticancer Drug Screen. Data for the CLN2oe strain (AID 163);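 further: 0% = growth of vehicle-only control cultures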; settings: S. cerevisiae CLN2oe strain, stronger effect = higher value
How it was run: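 Yeast cells carrying a defined cell-cycle control alteration were exposed to test compounds. Growth inhibition was scored against vehicle-treated control cultures.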

[10] = NCI Yeast Anticancer Drug Screen. Data for the wt2 strain (AID 169);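 further: 0% = growth of vehicle-treated yeast cultures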; settings: S. cerevisiae wt2 strain growth inhibition, stronger effect = higher value
How it was run: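 Yeast cells were exposed to test compounds, and growth inhibition was measured relative to vehicle-treated controls.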

[11] = NCI Yeast Anticancer Drug Screen. Data for the sgs1 strain (AID 173);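 further: 0% = growth of vehicle-only control cultures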; settings: S. cerevisiae sgs1 mutant, stronger effect = higher value
How it was run: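 Yeast mutant strains carrying defined defects in DNA damage repair or cell cycle control were exposed to test compounds. Growth inhibition was scored against vehicle-treated controls.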

[12] = NCI Yeast Anticancer Drug Screen. Data for the mlh1 rad18 strain (AID 175); settings: S. cerevisiae mlh1 rad18 strain growth inhibition, stronger effect = higher value
How it was run: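 Growth inhibition of the yeast strain was measured after compound exposure and expressed relative to vehicle-treated controls. The strain carries defined defects in DNA damage repair.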

[13] = NCI Yeast Anticancer Drug Screen. Data for the rad18 strain (AID 177); settings: S. cerevisiae rad18 mutant growth inhibition, stronger effect = higher value
How it was run: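 Yeast carrying a defined DNA damage repair alteration were exposed to compounds. Growth inhibition was expressed relative to vehicle-treated controls.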

[14] = at 5.0 µM (retest, dose inferred, filed as 0.5)
[15] = at 50.0 µM (retest, dose inferred, filed as 5.0)

For `CC(=O)[CH-]C(=O)c1ccccc1.CC(=O)[CH-]C(=O)c1ccccc1.C[C@]12CCC(=O)C=C1CC[C@@H]1C2CC[C@@]2(C)C1CC[C@]2(C)[O-].C[C@]12CCC(=O)C=C1CC[C@@H]1C2CC[C@@]2(C)C1CC[C@]2(C)[O-].Cl.[Ti+4]` (stereo partly drawn), the growth inhibition [1, 14] was 33%, the growth inhibition [1, 15] was 76% (active) and the growth inhibition ([1]; at 50.0 µM) was 86.8% (active). For the same compound, the growth inhibition [2, 14] was 26%, the growth inhibition [2, 15] was 87% (active) and the growth inhibition ([2]; at 50.0 µM) was 85% (active). For the same compound, the growth inhibition [3, 14] was 37%, the growth inhibition [3, 15] was 93% (active) and the growth inhibition ([3]; at 50.0 µM) was 84.8% (active). For the same compound, the growth inhibition [4, 14] was 13%, the growth inhibition [4, 15] was 72% (active) and the growth inhibition ([4]; at 50.0 µM) was 86.1% (active). The growth inhibition [5, 14] was 39%, the growth inhibition [5, 15] was 94% (active) and the growth inhibition ([5]; at 50.0 µM) was 84.5% (active).
In the case of `CNCC(O)c1ccc(O)c(O)c1.[Pt].c1ccc([PH+](c2ccccc2)c2ccccc2)cc1.c1ccc([PH+](c2ccccc2)c2ccccc2)cc1`, the growth inhibition ([6]; at 1.2 µM) is reported as -1%, the growth inhibition ([6]; at 3.7 µM) is reported as -2% and the growth inhibition ([6]; at 11.0 µM) is reported as -2%. For the same compound, the growth inhibition ([6]; at 33.0 µM) was 8%, the growth inhibition ([6]; at 100.0 µM) was 53% and the growth inhibition ([7]; at 1.2 µM) was 2%. It also gave a growth inhibition ([7]; at 3.7 µM) of -3%, a growth inhibition ([7]; at 11.0 µM) of -21% and a growth inhibition ([7]; at 33.0 µM) of 11%. The growth inhibition ([7]; at 100.0 µM) was 93% (active), the growth inhibition ([1]; at 1.2 µM) was -1% and the growth inhibition ([1]; at 3.7 µM) was -3%. For the same compound, the growth inhibition [1, 14] was -8%, the growth inhibition ([1]; at 11.0 µM) was -1% and the growth inhibition ([1]; at 33.0 µM) was 96% (active). For the same compound, the growth inhibition [1, 15] was 99% (active), the growth inhibition ([1]; at 50.0 µM) was 99% (active) and the growth inhibition ([1]; at 100.0 µM) was 96% (active). For the same compound, the growth inhibition ([2]; at 1.2 µM) was 3%, the growth inhibition ([2]; at 3.7 µM) was 6% and the growth inhibition [2, 14] was -8%. The growth inhibition ([2]; at 11.0 µM) was 4%, the growth inhibition ([2]; at 33.0 µM) was 65% and the growth inhibition [2, 15] was 99% (active). For the same compound, the growth inhibition ([2]; at 50.0 µM) was 98.8% (active), the growth inhibition ([2]; at 100.0 µM) was 97% (active) and the growth inhibition ([8]; at 1.2 µM) was -1%. The growth inhibition ([8]; at 3.7 µM) was -3%, the growth inhibition ([8]; at 11.0 µM) was 4% and the growth inhibition ([8]; at 33.0 µM) was 98% (active). The growth inhibition ([8]; at 100.0 µM) was 96% (active), the growth inhibition [3, 14] was -2% and the growth inhibition [3, 15] was -7%. For the same compound, the growth inhibition ([3]; at 50.0 µM) was 99.1% (active), the growth inhibition ([9]; at 1.2 µM) was 0% and the growth inhibition ([9]; at 3.7 µM) was -8%. The growth inhibition ([9]; at 11.0 µM) was 3%, the growth inhibition ([9]; at 33.0 µM) was 93% (active) and the growth inhibition ([9]; at 100.0 µM) was 96% (active). For the same compound, the growth inhibition [4, 14] was 17%, the growth inhibition [4, 15] was 99% (active) and the growth inhibition ([4]; at 50.0 µM) was 98.8% (active). For the same compound, the growth inhibition ([5]; at 1.2 µM) was 0%, the growth inhibition ([5]; at 3.7 µM) was 1% and the growth inhibition [5, 14] was -18%. The growth inhibition ([5]; at 11.0 µM) was -3%, the growth inhibition ([5]; at 33.0 µM) was 75% (active) and the growth inhibition [5, 15] was 99% (active). The growth inhibition ([5]; at 50.0 µM) was 98.8% (active), the growth inhibition ([5]; at 100.0 µM) was 96% (active) and the growth inhibition ([10]; at 1.2 µM) was -2%. The growth inhibition ([10]; at 3.7 µM) was -2%, the growth inhibition ([10]; at 11.0 µM) was 8% and the growth inhibition ([10]; at 33.0 µM) was 98% (active). For the same compound, the growth inhibition ([10]; at 100.0 µM) was 98% (active), the growth inhibition ([11]; at 1.2 µM) was 2% and the growth inhibition ([11]; at 3.7 µM) was 4%. For the same compound, the growth inhibition ([11]; at 11.0 µM) was 15%, the growth inhibition ([11]; at 33.0 µM) was 86% (active) and the growth inhibition ([11]; at 100.0 µM) was 97% (active). For the same compound, the growth inhibition [12, 14] was 13%, the growth inhibition [12, 15] was 99% (active) and the growth inhibition ([12]; at 50.0 µM) was 99% (active). It also gave a growth inhibition ([13]; at 1.2 µM) of 0%, a growth inhibition ([13]; at 3.7 µM) of 2% and a growth inhibition ([13]; at 11.0 µM) of 19%. The growth inhibition ([13]; at 33.0 µM) was 80% (active) and the growth inhibition ([13]; at 100.0 µM) was 96% (active).
`Cc1ccc(S)cc1.[Pb]` gave a growth inhibition [1, 14] of 0%, a growth inhibition [1, 15] of 30% and a growth inhibition ([1]; at 50.0 µM) of 20.1%. It also gave a growth inhibition [2, 14] of 2%, a growth inhibition [2, 15] of 6% and a growth inhibition ([2]; at 50.0 µM) of 43.1%. For the same compound, the growth inhibition [3, 14] was 3%, the growth inhibition [3, 15] was 28% and the growth inhibition ([3]; at 50.0 µM) was 44.5%. It also gave a growth inhibition [4, 14] of 5%, a growth inhibition [4, 15] of 2% and a growth inhibition ([4]; at 50.0 µM) of -1.55%. For the same compound, the growth inhibition [5, 14] was 3%, the growth inhibition [5, 15] was 50% and the growth inhibition ([5]; at 50.0 µM) was 95.9% (active).
For `Cc1ccc(P(c2ccc(C)cc2)c2ccc(C)cc2)cc1`, the growth inhibition ([1]; at 1.2 µM) was 16%, the growth inhibition ([1]; at 3.7 µM) was 26% and the growth inhibition [1, 14] was 57%. The growth inhibition ([1]; at 11.0 µM) was 25%, the growth inhibition ([1]; at 33.0 µM) was 33% and the growth inhibition [1, 15] was 96% (active). The growth inhibition ([1]; at 50.0 µM) was 37.7%, the growth inhibition ([1]; at 100.0 µM) was 36% and the growth inhibition ([2]; at 1.2 µM) was -3%. The growth inhibition ([2]; at 3.7 µM) was -2%, the growth inhibition [2, 14] was 58% and the growth inhibition ([2]; at 11.0 µM) was 2%. The growth inhibition ([2]; at 33.0 µM) was 24%, the growth inhibition [2, 15] was 98% (active) and the growth inhibition ([2]; at 50.0 µM) was 9.9%. It also gave a growth inhibition ([2]; at 100.0 µM) of 32%, a growth inhibition [3, 14] of 7% and a growth inhibition [3, 15] of 43%. It also gave a growth inhibition ([3]; at 50.0 µM) of 39.2%, a growth inhibition [4, 14] of 69% and a growth inhibition [4, 15] of 44%. It also gave a growth inhibition ([4]; at 50.0 µM) of 35.9%, a growth inhibition ([5]; at 1.2 µM) of 20% and a growth inhibition ([5]; at 3.7 µM) of 43%. For the same compound, the growth inhibition [5, 14] was 43%, the growth inhibition ([5]; at 11.0 µM) was 57% and the growth inhibition ([5]; at 33.0 µM) was 78% (active). The growth inhibition [5, 15] was 88% (active), the growth inhibition ([5]; at 50.0 µM) was 75.8% (active) and the growth inhibition ([5]; at 100.0 µM) was 75% (active). For the same compound, the growth inhibition [12, 14] was 49%, the growth inhibition [12, 15] was 97% (active) and the growth inhibition ([12]; at 50.0 µM) was 26.4%.
In the case of `c1ccc2c(NCCCCCCCCNc3c4ccccc4nc4ccccc34)c3ccccc3nc2c1`, the growth inhibition [1, 14] is reported as 87% (active), the growth inhibition [1, 15] is reported as 97% (active) and the growth inhibition ([1]; at 50.0 µM) is reported as 85.3% (active). The growth inhibition [2, 14] was 89% (active), the growth inhibition [2, 15] was 98% (active) and the growth inhibition ([2]; at 50.0 µM) was 87.5% (active). For the same compound, the growth inhibition [3, 14] was 64%, the growth inhibition [3, 15] was 90% (active) and the growth inhibition ([3]; at 50.0 µM) was 75.4% (active). The growth inhibition [4, 14] was 44%, the growth inhibition [4, 15] was 83% (active) and the growth inhibition ([4]; at 50.0 µM) was 46.7%. The growth inhibition [5, 14] was 68%, the growth inhibition [5, 15] was 49% and the growth inhibition ([5]; at 50.0 µM) was 80.2% (active). For the same compound, the growth inhibition [12, 14] was 91% (active) and the growth inhibition [12, 15] was 97% (active).
With `Cc1ccc(NP(=O)(Oc2ccccc2)N(CCCl)CCCl)cc1` (stereo not drawn) the growth inhibition [1, 14] was 11%, the growth inhibition [1, 15] was 10% and the growth inhibition ([1]; at 50.0 µM) was 74% (active). It also gave a growth inhibition [2, 14] of -8%, a growth inhibition [2, 15] of 10% and a growth inhibition ([2]; at 50.0 µM) of 23.9%. For the same compound, the growth inhibition [3, 14] was 8%, the growth inhibition [3, 15] was 20% and the growth inhibition ([3]; at 50.0 µM) was 73.5% (active). It also gave a growth inhibition [4, 14] of 30%, a growth inhibition [4, 15] of 61% and a growth inhibition ([4]; at 50.0 µM) of 56.5%. For the same compound, the growth inhibition [5, 14] was 14%, the growth inhibition [5, 15] was 32% and the growth inhibition ([5]; at 50.0 µM) was 62%.
